Compounds with a hit are over-represented: about 1.1% of the library has one in this group of screens.
USP2a block = inhibitors of human ubiquitin-specific protease USP2a | O75604 | USP2 core, Ub-CHOP2 coupled fluorogenic reporter, 485/531 | Potency, µM (highest dose often 38.3 µM), usual class: inhibitors | 0.01% of 330,000 active | AID 463254
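Cell-free coupled assay: 10nM USP2 core preincubated 30min RT with compound in Tris-HCl pH 8.0/CaCl2/CHAPS buffer, then 25nM Ub-CHOP2 and 25nM reporter substrate; fluorescence (Ex 485/Em 531) read after 60min RT, normalized to NEM inhibition, concentration-response curves fitted.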
PTAP TSG101 blk = blocks PTAP/TSG101 interaction to inhibit HIV-1 budding. Fluorescence polarization, FITC-PTAP peptide / Tsg101 binding. Potency, µM (titrated, usually from 115 µM), hits mostly inhibitors. 340,000 tested, under 10 active. AID 493005; active means well fitted inhibition curve with a large enough effect in the main read-out, with a control signal flat, not every such curve was filed as active; inconclusive means small, poorly fitted or top-dose-only effect, or effect the other way, or a change in a side signal; inactive means no such curve, though single readings can be large or run the other way
Target sequence (Q99816 whole entry, looked up): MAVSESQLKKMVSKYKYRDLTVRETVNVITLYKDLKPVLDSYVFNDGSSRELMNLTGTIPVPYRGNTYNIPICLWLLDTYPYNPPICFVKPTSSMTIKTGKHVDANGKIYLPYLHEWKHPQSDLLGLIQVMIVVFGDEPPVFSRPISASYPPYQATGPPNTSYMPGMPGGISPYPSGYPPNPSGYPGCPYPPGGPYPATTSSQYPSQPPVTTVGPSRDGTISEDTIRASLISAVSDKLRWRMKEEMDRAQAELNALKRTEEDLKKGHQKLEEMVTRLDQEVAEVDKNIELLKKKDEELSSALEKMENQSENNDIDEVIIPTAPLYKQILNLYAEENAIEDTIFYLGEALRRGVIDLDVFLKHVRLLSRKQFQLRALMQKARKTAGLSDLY
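Compounds were pin-transferred onto Tsg101 binding domain (10 uM final) in HEPES pH 7.5 buffer, then FITC-PTAP peptide was added at 50 nM final. After 20 min at RT, polarization reported peptide displacement across a qHTS concentration series.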
ALOX12 inh = blocks human arachidonate 12S-lipoxygenase; purified 12hLO, xylenol orange hydroperoxide absorbance; Potency, µM (series often up to 108 µM), hits mostly inhibitors; 1.1% of 580,000 active
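Purified human 12hLO (150 nM final) in 25 mM Hepes, 0.01% Triton X-100, pH 7.0 was preincubated 15 min at room temperature with compound. Then 40 uM arachidonic acid was added, 30 min. Hydroperoxide was read by Fe-XO absorbance ratio 573/405 nm.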
Eya2 inh = inhibitors of human Eya2 phosphatase activity; O00167; recombinant Eya2, OMFP fluorescence dephosphorylation (OMFP is methylfluorescein phosphate); Potency, µM (series often up to 76.9 µM), actives largely listed as inhibitors; 0.006% of 330,000 active
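Eya2 protein (added as 0.2 uM solution) was preincubated with compound for 10 min at ambient temperature in 50 mM HEPES pH 7.5, 50 mM NaCl, 5 uM MgCl2, 0.05% BSA, 1 mM DTT. OMFP (added at 50 uM) then reacted 10 min; fluorescence read at 485/525 nm.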
Hits are given with their value; . = inactive; ? = inconclusive; / = no result given; ! = not active in a repeat; [ ] = dose if it differs, or a comment. Unless noted, the call rests on the fitted dose curve; in most records, active means well fitted curve in the direction sought with a large enough effect; inconclusive means small, poorly fitted or top-dose-only effect, or another doubt; inactive means no such curve, though single readings can be large; an effect the other way counts as inactive or inconclusive.

SMILES | USP2a block | PTAP TSG101 blk | ALOX12 inh | Eya2 inh
CN1CCc2nc3sc(C(=O)c4ccc(Cl)cc4)c(N)c3cc2C1 | / | / | 35.5µM | /
Cc1ccc(C2NC(=O)N(CC(=O)Nc3ccc(Br)cc3F)C3=C2C(=O)OC3)cc1 (stereo unspecified) | / | / | 8.9µM | /
COc1ccc(C(=O)/C(=C/c2ccccn2)c2nc3ccccc3o2)cc1 | / | / | . | /
CCC(NC(=O)C1CCC1)c1ccccc1 (stereo unspecified) | . | . | . | .
COC(=O)c1sccc1NC(=O)N1CCCC1c1noc(COc2ccc(F)cc2)n1 (stereo unspecified) | / | / | . | /
O=C(Nc1ccc(C(F)(F)F)cc1)C1CCCC1 | / | / | . | /
Cc1ccccc1-c1nc(Nc2ccncc2)c2ccccc2n1 | / | / | 35.5µM | /
O=C(O)c1ccccc1NC(c1ccccc1)c1ccc2cccnc2c1O (stereo unspecified) | / | . | 17.8µM | /
O=C(NC1CCC(O)CC1)c1cc(-c2ccco2)nc2ccccc12 (stereo unspecified) | . | . | ? | ?
CCCNC(=O)/C=C/c1ccc(C(C)C)cc1 | . | . | ? | .
Oc1c(CN2CCCC(C(F)(F)F)C2)cc(Cl)c2ccccc12 (stereo unspecified) | . | . | 16µM | .
Cc1ccc(-c2nnc(Nc3ccccc3)c3ccccc23)cc1S(=O)(=O)NC(C)(C)CO | / | / | . | /
O=C1NC(=Nc2ccc(O)cc2)S/C1=C/c1ccco1 | . | . | ? | .
Cc1nc2ccc(NC(=O)Cc3cccc(F)c3)cc2s1 | . | . | . | .
Cc1ccsc1/C=N/Nc1ccc(F)cc1F | . | . | 39.8µM | .
CN(C)C(=O)c1ccc(CC2CCN(C(=O)CC3CCCCC3)CC2)cc1 | / | / | . | /
Cc1nc(C#N)c(N/N=C/c2cccc(Cl)c2)o1 | . | . | 39.8µM | .
CCCCn1c(=O)n(CC(=O)NCc2ccc(Cl)cc2)c(=O)c2c1ncn2CC(C)C | / | / | . | /
CCc1cccc(NC(=S)Nc2cccc3ccccc23)c1 | . | . | 44.7µM | .
CSC1=NSC2=NC(=O)/C(=C/c3coc4ccc(O)cc4c3=O)C(=N)N12 | ? | ? | 17.8µM | ?
Fc1ccc(-n2nnc(-c3nccs3)n2)cc1 | . | / | 11.2µM | .
Cc1ccc(C(=O)N2CCCCC2)cc1NC1=C(Cl)C(=O)N(Cc2ccccc2)C1=O | . | . | . | .
CCCS(=O)(=O)NC(=O)C1(C)CCCN(C(=O)CCc2ccccc2)C1 (stereo unspecified) | / | / | . | /
O=C(OCCN1CCOCC1)c1ccc(OCCN2CCOCC2)cc1 | . | . | ? | .
Cc1cc2n(n1)SC(Nc1ccccc1)N2 (stereo unspecified) | . | . | 14.1µM | .
SMILES | USP2a block | PTAP TSG101 blk | ALOX12 inh | Eya2 inh
O=C(NC(c1ccc(Cl)cc1)c1cccnc1)c1ccccc1 (stereo unspecified) | / | / | . | /
O=c1oc2c3c4c(cc2s1)CCCN4CCC3 | . | . | 17.8µM | .
Cc1cc(C(=O)OCC(=O)Nc2ccc(C)c(C)c2)c2ccccc2n1 | / | / | . | /
O=C(Cc1ccc(Cl)cc1)N1CCC2(CC1)NC(=O)N(c1ccccc1Cl)N2 | / | / | 1.4µM | /
NNc1nc2c(F)cccc2s1 | . | . | ? | .
Cc1ccc(-c2nnc3ccc(SC(C)C(=O)O)nn23)cc1 (stereo unspecified) | . | . | 31.6µM | .
CC(C)c1ccc(/C=C/C(=O)NCCC2=CCCCC2)cc1 | . | . | 39.8µM | .
COc1cccc(CN2CC[C@H](c3nc4ccccc4s3)C2)c1 | / | / | . | /
COc1cccc(CC(=O)N2CCCC3(C2)NC(=O)N(Cc2ccccc2)C3=O)c1 (stereo unspecified) | / | / | . | /
Cc1ccc(C2NC(=O)N(CC(=O)Nc3ccc(C(F)(F)F)cc3)C3=C2C(=O)OC3)cc1 (stereo unspecified) | / | / | 10µM | /
COc1ccc(CCNC(=S)NCCc2c[nH]c3ccccc23)cc1 | . | . | 44.7µM | .
O=C(O)C1Nc2c(Cl)cc(Cl)cc2C2C=CCC12 (stereo unspecified) | . | . | / | .
COc1ccc(N2CCN(C(=O)CCc3ccccc3OC)CC2)cc1 | . | . | . | .
COc1cc(N=Nc2cccc(S(N)(=O)=O)c2)c2ccccc2c1N | . | . | 6.31µM | .
CCC(C(=O)NCCn1ccn2nc(-c3ccc(OC)cc3)cc2c1=O)c1ccccc1 (stereo unspecified) | / | / | . | /
Cc1cc(C)cc(C(=O)NC(=S)Nc2ccc3c(c2)OCCO3)c1 | . | . | 6.31µM | .
C=C(C)COc1ccc2c(=O)c(Oc3ccccc3Br)c(C)oc2c1 | / | / | . | /
Oc1ccc2ccccc2c1CN1CCN(C/C=C/c2ccccc2)CC1 | . | . | ? | .
CC1(C)CC(=O)C2=C(C1)Nc1ccccc1NC2c1cccnc1 (stereo unspecified) | . | . | . | .
Cc1nn2c(c1-c1cccnc1N1CCOCC1)N(CC1CC1)CCC2 | / | / | 10µM | /
CCC(=O)N(C1CCOCC1)C1CCN(S(=O)(=O)c2ccc(F)c(C)c2)CC1 | / | / | . | /
Cc1cc([N+](=O)[O-])nn1CCCC(=O)Nc1sc2c(c1C(N)=O)CCCC2 | . | . | 45µM | .
CCOCCSc1nc2c(c(=O)[nH]c(=O)n2C)n1CCC(C)C | / | / | . | /
COc1cccc(CC(=O)N2CCC3(CC2)NC(=O)N(c2cccc(Cl)c2)N3)c1 | / | / | 1.4µM | /
COc1ccc(OC)c(C(c2nnnn2CCc2ccccc2)N2CCN(c3ccccc3)CC2)c1 (stereo unspecified) | . | . | . | .
SMILES | USP2a block | PTAP TSG101 blk | ALOX12 inh | Eya2 inh
COc1ccc(NS(=O)(=O)c2cc(OC)ccc2NC(=O)c2cc(C)oc2C)cc1 | . | . | 35µM | .
O=C(NNC(=S)NC(=O)c1ccco1)c1ccc(F)cc1 | . | . | . | .
CC(C)c1ccc(S(=O)(=O)Nc2ccc(SC(F)F)cc2)cc1 | . | . | ? | .
Cc1ccc(OCC(=O)N/N=C/C=C/c2ccco2)c(Br)c1 | . | . | 39.8µM | .
O=C1C=CC(=O)N1Cc1ccncc1 | / | . | ? | /
Cc1ccc(C(=O)NC(=S)Nc2ccc(N3CCOCC3)cc2)c(C)c1 | . | . | 7.94µM | .
O=C(O)C(c1c[nH]c2cc(F)ccc12)N1CCc2ccccc2C1 (stereo unspecified) | / | / | . | /
COc1cccc(C(=O)/C(=C/c2ccco2)c2nc3ccccc3o2)c1 | / | / | 39.8µM | /
Cc1cc(NC(=S)N(Cc2ccc(Br)cc2)Cc2ccc(C(=O)O)cc2)ccc1Cl | . | . | 45µM | .
CN(C(=O)c1cc2ccccc2oc1=O)C1CCCN(CCCc2ccccc2)C1 (stereo unspecified) | / | / | . | /
OC[C@@H]1CN(Cc2cccc3ccccc23)C[C@H](n2cnc3c(NCc4ccco4)ncnc32)O1 | / | / | 35.5µM | /
Cc1ccc(C)c(N(CC(=O)N/N=C/c2ccc(-c3ccc([N+](=O)[O-])cc3)o2)S(=O)(=O)c2ccccc2)c1 | . | . | . | .
COc1cccc(CN2CCN(c3ncccn3)CC2)c1 | . | . | 0.794µM | .
CC1=C[C@@H](CN2CCN(c3ncccn3)CC2)[C@H](C(C)C)C[C@H]1Cc1nnc(COc2ccc(F)cc2)o1 | / | / | . | /

From PubChem
